Inconclusive results are not listed. Activity calls are given as the source filed them. Calls follow the shape of the dose curve; as a rule, active = well fitted activation curve with a large enough effect in the repeat runs; inconclusive = weak or mixed curves; inactive = flat fitted curve, though single readings scatter.
% is scaled to controls: 0 for no effect and ±100 for the full control effect; potency is read from the fitted curve at half-maximal effect.

This test in a line: A CellTox Green Cytotoxicity Assay to monitor cytotoxicity in HEK293 cells - 40 hour (AID 1224871). Also: nearly all actives have a fitted effect of over 45% in size. The settings on record: CellTox Green fluorescence; series mostly up to 76.8 µM; cytotoxicity increase: at the top concentration. The text has this: National Center for Advancing Translational Sciences [NCATS]
NIH Chemical Genomics Center [NCGC]
U.S. Environmental Protection Agency [EPA]
National Institutes of Environmental Health Sciences [NIEHS]
National Toxicology Program [NTP]
Cell-based models are critical for drug discovery. Determining the natural cytotoxic effects resulting from test compounds is an essential research activity. A CellTox Green Cytotoxicity Assay to monitor cytotoxicity in real time of continues cell culture during 40 hours of the compound treatment was used to screen Tox21 10K library compounds in Hek293 cells. CellTox Green Cytotoxicity Assay is a nonlytic, homogeneous, biofluorescent method to measure cytotoxicity in cell culture after experimental manipulation. The assay system uses a proprietary asymmetric cyanine dye that is excluded from viable cells but preferentially stains the dead cell's DNA. […] Viable cells produce no appreciable increases in fluorescence. Therefore, the fluorescence signal produced by the binding interaction with dead cell DNA is proportional to cytotoxicity.
The mixture of Hek293 cell suspension and reagents were dispensed at 600cells/6 ul/well in 1536-well tissue culture treated black solid bottom plates using a Multidrop dispenser. After the assay plates were incubated at a 37 C/5% CO2 incubator for 5 hours, 23 nL of compounds dissolved in DMSO, positive and negative controls was transferred to the assay plate by a pintool work station. The plates were incubated at 37 C for 40 hours. The fluorescence intensity were measured at 0h, 8h, 16h, 24h, 32h and 40h time points using ViewLux plate reader during compound treatment.
As to `NC(=O)c1ccccc1Cl`, the “cytotoxicity increase” value was -3.26% (inactive).
Same read-out and setting: the figure for `Nc1cc([N+](=O)[O-])cc(Cl)c1O` is -4.86% (inactive); for `[Cl][Sc]([Cl])[Cl]` it is 5.01% (inactive).
Consider `COc1c(Br)cc(Br)c(C)c1Br`, for which the “cytotoxicity increase” value is -0.66% (inactive).
Turning to `CCC(C)(C)c1ccc(CC(C)CN2C[C@@H](C)O[C@@H](C)C2)cc1` (stereo not given in full), the Potency was 23.9 µM (active).
On the same count and under the same terms, the value for `CC(O)(c1ccc(Cl)cc1)c1ccc(Cl)cc1` was 49 µM (active).
As to `CC1(C)[C@H](C(=O)OCc2cccc(Oc3ccccc3)c2)[C@@H]1C=C(Cl)Cl`, the “cytotoxicity increase” value was 12.9% (inactive).
On the same count and under the same terms, the figure for `Oc1ccc(C2(c3ccc(O)c(C4CCCCC4)c3)CCCCC2)cc1C1CCCCC1` is -3.93% (inactive); for `O=c1cc[nH]cc1` it is -1.18% (inactive).
On the same count and under the same terms, the value for `C=C1CC[C@H]2O[C@]2(C)CC[C@@H]2[C@@H]1CC2(C)C` was -13.9% (inactive); that for `O=C1OCc2ccccc21` was -16.7% (inactive).
Same read-out and setting: the figure for `Oc1ccc2c(c1)CCC2` is 8.49% (inactive); for `CCCCCCCCc1ccc(Nc2ccc(CCCCCCCC)cc2)cc1` it is -6.88% [at 35.3 µM] (inactive); for `CCOC(=O)[C@H](C)O` it is 13.1% (inactive).
In the case of `CC(c1cc(C(C)(C)C)cc(C(C)(C)C)c1O)c1cc(C(C)(C)C)cc(C(C)(C)C)c1O`, the “cytotoxicity increase” value is 15.1% (inactive).
Same read-out and setting: the figure for `C=C(C)CCO` is -3.75% (inactive).
On to `Cc1cc(C)c(O)c(C(C)(C)C)c1`, for which the Potency is 34.7 µM (active).
As for `CSc1nnc(C(C)(C)C)c(=O)[nH]1`, the “cytotoxicity increase” value is -0.649% (inactive).
Same read-out and setting: the value for `C=C(C)C1CCC(C)CC1O` (stereo not given) was -6.2% (inactive).
Same read-out and setting: the value for `CC(C=O)c1ccccc1` (stereo not given) was -16.7% (inactive).
On the same count and under the same terms, the figure for `C=Cc1ccncc1` is -0.461% (inactive); for `CCCCCCCCCCCCCCCCC(C(=O)O)C(O)(CC(=O)O)C(=O)O` (stereo not given) it is 17.5% [at 35.3 µM] (inactive).
For the compound `CCOC(=O)C1=NN(c2ccc(Cl)cc2Cl)C(C)(C(=O)OCC)C1` (stereo not given), the “cytotoxicity increase” value was -6.43% (inactive).
The same measure, in the same setting: the figure for `O=[N+]([O-])c1ccc(CO)cc1` is 2.55% (inactive).
As for `COc1cccc(-c2ccc(/C=C\CN3CCCCCC3)cc2Cl)c1`, the Potency was 43.4 µM (active).
As for `COc1cc2ncnc(Nc3cccc(Cl)c3)c2cc1OC`, the cytotoxicity increase was -0.731% [at 15.8 µM] (inactive).
With `COc1cc(/C=C/C(=O)CC(=O)/C=C/c2ccc(O)c(OC)c2)ccc1O`, the Potency is 24.7 µM (active).
Turning to `[Cl][Dy]([Cl])[Cl]`, the “cytotoxicity increase” value is 8.69% (inactive).
On the same count and under the same terms, the figure for `CCCCCCCCSCc1cc(C)c(O)c(CSCCCCCCCC)c1` is -14.5% (inactive); for `CN1CCN(C)CC1` it is 15% (inactive).
Still for that read-out and setting: the figure for `N#Cc1ccc(C/C(=N/NC(=O)Nc2ccc(OC(F)(F)F)cc2)c2cccc(C(F)(F)F)c2)cc1` is 1.98% (inactive); for `CC(=O)[C@]1(O)Cc2c(O)c3c(c(O)c2[C@@H](O[C@H]2C[C@H](N)[C@H](O)[C@H](C)O2)C1)C(=O)c1ccccc1C3=O` it is 3.23% [at 35.3 µM] (inactive).
Still for that read-out and setting: the value for `Nc1ccc2c(S(=O)(=O)O)cccc2c1S(=O)(=O)O` was -0.906% [at 35.3 µM] (inactive).
Take `CCCCC/C=C\C=C\C(=O)OCC`: the Potency was 20.3 µM (active).
With `Nc1ccc(Oc2cccc(Oc3ccc(N)cc3)c2)cc1`, the “cytotoxicity increase” value is 2.12% (inactive).
Still for that read-out and setting: the value for `O=S(=O)(c1ccc(OCc2ccccc2)cc1)c1ccccc1O` was -11.1% (inactive).
For the compound `CN(C)CCOc1ccc(/C(=C(/CCCl)c2ccccc2)c2ccccc2)cc1`, the Potency is 45.8 µM (active).
As to `S=C1NC=NC2N=CNC12` (stereo not given), the “cytotoxicity increase” value is -1.99% (inactive).
Still for that read-out and setting: the figure for `SC1CCCCC1` is 12.5% (inactive).
The same measure, in the same setting: the value for `C=C[Si](C)(C)Cl` was -9.04% [at 6.97 µM] (inactive).

Values taken from PubChem BioAssay (Tox21).
